# Assay outcomes: PubChem BioAssay, National Center for Advancing Translational Sciences (NCATS)
# Only some compounds are listed: those with a hit (about 3.1% of all), similar ones and a draw of the others.
# TrxR1 inh: qHTS Assay for Inhibitors of Mammalian Selenoprotein Thioredoxin Reductase 1 (TrxR1): qHTS. 390,000 tested, 1% active. AID 588453, 2011. Potency, µM (doses to about 114 µM), most hits filed as inhibitors. recombinant rTrxR1, NADPH fluorescence consumption, selenite substrate. Thioredoxin reductase 1, cytoplasmic (Rattus norvegicus), O89049; note: nearly all actives have a fitted effect of over 65% in size
# Target sequence (O89049 whole entry, looked up): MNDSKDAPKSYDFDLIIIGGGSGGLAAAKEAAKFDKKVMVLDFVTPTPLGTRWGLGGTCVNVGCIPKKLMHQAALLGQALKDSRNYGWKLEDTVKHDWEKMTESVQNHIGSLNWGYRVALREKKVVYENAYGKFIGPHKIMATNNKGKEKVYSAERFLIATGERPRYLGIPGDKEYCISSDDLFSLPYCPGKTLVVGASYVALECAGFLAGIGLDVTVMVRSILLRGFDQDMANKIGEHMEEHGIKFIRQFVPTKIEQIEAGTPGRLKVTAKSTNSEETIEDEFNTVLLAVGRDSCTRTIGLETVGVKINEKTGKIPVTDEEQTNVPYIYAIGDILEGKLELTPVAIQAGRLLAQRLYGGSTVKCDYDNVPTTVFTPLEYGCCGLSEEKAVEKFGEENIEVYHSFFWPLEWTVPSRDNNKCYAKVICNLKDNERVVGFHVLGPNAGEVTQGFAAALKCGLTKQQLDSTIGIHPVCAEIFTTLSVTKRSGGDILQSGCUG
#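 Rat TrxR1 (90 nM in the dispensed reagent) was pre-reduced with 400 uM NADPH for 5 min at room temperature, then incubated with compound for 15 min. After 400 uM selenite was added, NADPH fluorescence (Ex 340/Em 450 nm) was followed for 8 min.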
# TrxR1 substrate: qHTS Assay for Substrates of Mammalian Selenoprotein Thioredoxin Reductase 1 (TrxR1): qHTS | purified TrxR1 substrate turnover, NADPH consumption readout | Potency, µM (titrated, usually from 114 µM) | 390,000 tested, 0.01% active | AID 588456, 2011; note: nearly all actives have a fitted effect of over 50% in size
#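 Rat TrxR1, dispensed at 90 nM, was prereduced with 400 uM NADPH (final) for 5 min at ~22 deg C, then incubated with compound 15 min before 400 uM selenite. A first-read NADPH fluorescence drop versus no-compound background flagged substrates.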
# Nrf2 inh: Nrf2 qHTS screen for inhibitors; A549 ARE-Fluc reporter, luciferase luminescence, 18-24 h; Potency, µM (series often up to 46 µM), hits mostly inhibitors; 360,000 tested, 2.1% active; AID 504444, 2011; note: nearly all actives have a fitted effect of over 60% in size
#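 A549 ARE_Fluc cells, 5000/well, 5% FBS OPTI-MEM; compounds in dose-response, 18-24 h at 37 °C/5% CO2; CellTiter-Fluor viability read (Ex 405/Em 525), then BugLite luciferase luminescence = Nrf2 activity.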
# A549 viability: Nrf2 qHTS screen for inhibitors: counterscreen for cytotoxicity; A549 ARE-Fluc cells, CellTiter-Fluor viability, 18-24 h; Potency, µM (series often up to 46 µM), hits mostly inhibitors; 390,000 tested, 0.16% active; AID 504648, 2011
#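 A549 ARE-Fluc cells in 5% FBS OPTI-MEM, 5000 cells/well, rested 2 h then exposed to compounds in concentration-response for 18-24 h at 37 °C. Viability by CellTiter-Fluor fluorescence (Ex 405/Em 525) after 30 min; luciferase luminescence (BugLite, 15 min, RT) read afterwards.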
# Mito fusion yeast: qHTS Assay for Small Molecule Inhibitors of Mitochondrial Division or Activators of Mitochondrial Fusion; 320,000 tested, 0.23% active; Potency, µM (series often up to 46.1 µM), usual class: activators; S. cerevisiae fusion-defective mutant growth rescue, CellTiterGlo 48 h; AID 485298, 2010; note: nearly all actives have a fitted effect of over 45% in size
#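 Growth-rescue viability read-out: after 48 h at the non-permissive 37C in glycerol/ethanol YPEG, yeast mitochondrial fusion mutants are measured by CellTiterGlo luminescence; compounds (23 nl pinned per well) restoring growth score as division inhibitors or fusion activators.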
# mIDH1 inhibitor: qHTS for Inhibitors of mutant isocitrate dehydrogenase 1 (IDH1): qHTS; Isocitrate dehydrogenase [NADP] cytoplasmic (Homo sapiens), O75874; AID 602179, 2012; Potency, µM (series often up to 76.6 µM), most hits filed as inhibitors; 390,000 tested, 0.093% active; IDH1-R132H enzyme, NADPH consumption, diaphorase/resazurin fluorescence; note: nearly all actives have a fitted effect of over 65% in size
#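 IDH1-R132H (0.5 ug/mL) preincubated 30 min with compound, then NADPH (0.016 mM) and alpha-KG (2 mM) added; 80 min at RT, pH 7.5. Remaining NADPH coupled via diaphorase/resazurin to fluorescence (540/590 nm); concentration-response curves normalized to no-enzyme control.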
# Hits are given with their value; 0 = inactive; ? = inconclusive; - = no result shown; [ ] = dose if it differs, or a comment. Calls come from the whole dose curve; as a rule, active = well fitted curve in the direction sought with a large enough effect; inconclusive = small, poorly fitted or top-dose-only effect, or another doubt; inactive = no such curve, though single readings can be large; an effect the other way counts as inactive or inconclusive.
SMILES,TrxR1 inh,TrxR1 substrate,Nrf2 inh,A549 viability,Mito fusion yeast,mIDH1 inhibitor
O=C(NC1CCN(Cc2ccccc2)CC1)c1ccc(S(=O)(=O)NCc2ccco2)cc1,0,0,6.5µM,0,0,0
O=C(NC(=S)Nc1ccc(Oc2ccccc2)cc1)c1ccc(Cl)cc1,0,0,26µM,0,0,0
COC(=O)c1ccc2c(=O)n(CCCCCC(=O)N3CCN(c4cc(Cl)ccc4C)CC3)c(=O)[nH]c2c1,0,0,-,0,-,0
COc1cccc(C(c2c(O)nc(SC)n(C)c2=O)c2c(O)nc(SC)n(C)c2=O)c1,?,0,0,0,0,0
CC1CCN(S(=O)(=O)c2cc(C(=O)N3CCN(c4ncccn4)CC3)ccc2Br)CC1,0,0,23µM,0,0,0
C=C(C(=O)O)c1ccc2ccccc2c1,0,0,-,-,-,-
CCOc1ccc(NC(=O)Cn2ccn(-c3ccc(F)c(F)c3)c(=O)c2=O)cc1,0,0,?,?,-,0
CC1=C(C(=O)OC2CCCCCC2)C(c2cccc(Cl)c2)CC(=O)N1 (stereo not drawn),0,0,16µM,0,-,0
COC1=C(C)C(=O)C2=C(C1=O)C1C3CC4=C(C(=O)C(OC)=C(C)C4=O)C(CNC(=O)C(C)=O)N3C(C#N)C(C2)N1C (stereo not drawn),0,0[11.4 µM],0.58µM,9.2µM,-,0
CSc1ccc(CCNc2ncnc3onc(C)c23)cc1,0,0,7.3µM,0,-,0
COc1cc(C=Nc2ccccc2C(=O)Nc2ccccc2)cc(OC)c1OC,22.4µM,0,0,0,0,0
Cc1cc(C(=O)COc2cccnc2[N+](=O)[O-])c(C)n1-c1ccccc1,0,0,2.91µM,0,0,0
CC(C)CC(=O)NC(=S)Nc1nc(-c2cccc3ccccc23)cs1,0,0,26µM,?,0,0
Cc1cc(C)cc(OCC(=O)Nc2ccc(-c3nc4ccccc4s3)cc2)c1,0,0,0,0,-,0
CC1(C)Cc2c(C#N)c(N3CCOCC3)nc(-c3ccccc3)c2CO1,0,0,-,0,0,0
N#Cc1cccc(S(=O)(=O)N2CCN(c3nc(-c4cccs4)nc4ccccc34)CC2)c1,0,0,0,0,-,-
CN(C)c1ccc(NC(=O)CSc2nnc(-c3ccco3)c(-c3ccco3)n2)cc1,0,0,0,0,0,0
COc1ccccc1NC(=S)NC(=O)C(C)(C)C,13µM,0,0,0[1.84 µM],0,0
CCOc1ccc(S(=O)(=O)Nc2cccc(OC)c2)c2cccnc12,0,0,14.6µM,0,-,0
O=C(Nc1cccc(C(F)(F)F)c1)c1ccc2nc(-c3ccco3)c(-c3ccco3)nc2c1,5.01µM,0,?,0,0,0
COc1cc(CN(C(=O)c2ccccc2)c2ccccn2)cc(OC)c1OC,0,0,0,0,-,0
CC(C)CCn1c(=O)c2ccccc2n2c(CCl)nnc12,22µM,0,0,0,0,0
Cc1c(C(=O)N2CCC(C)CC2)sc2ncnc(N(C)c3ccccc3)c12,0,0,18µM,0,0,0
Cc1cc(N)ccc1NC(=O)c1ccccc1,0,0,0,0,0,0
CCOc1ccccc1NC(=O)c1c(NC(=O)c2ccccc2)sc2c1CCCC2,0,0,0,0,-,0
SMILES,TrxR1 inh,TrxR1 substrate,Nrf2 inh,A549 viability,Mito fusion yeast,mIDH1 inhibitor
Cc1ccc(C(=O)N2c3ccccc3N(Cc3ccccc3)C(=O)C2(C)C)cc1,0,0,12µM,0,0,0
O=C(c1ccc([N+](=O)[O-])cc1)N1CCN(C(=O)c2ccco2)CC1,0,0,0,0,0,0
Nc1cccc(C(=O)OCC(=O)Nc2cccc3c2C(=O)c2ccccc2C3=O)c1,0,0,?,0,0,0
O=C(Nc1nc2c(F)cc(F)cc2s1)C1CC(=O)N(Cc2ccco2)C1 (stereo not drawn),50µM,0,0,0,0,0
O=C(/C=C/c1ccccc1[N+](=O)[O-])Oc1ccccc1,-,-,-,-,0,-
Cc1ccc(Cn2ccn(CC(=O)Nc3c(C)cc(C)cc3C)c(=O)c2=O)cc1,0,0,0,0,-,0
Oc1cc2c(cc1C(c1ccc(Br)cc1)N1CCCC1)OCO2 (stereo not drawn),2.51µM,0,0,0,0,0
Fc1ccc(Cn2c(-c3cccc(Br)c3)nc3ccccc32)cc1,0,0,-,0,-,0
CCCCOC(=O)c1ccc(NS(=O)(=O)c2c(C)nc3scc(C)n3c2=O)cc1,0,0,16µM,0,-,0
CC(C)(C)n1ncc2c(=O)n(Cc3cc(F)c(F)cc3Cl)cnc21,0,0,-,-,-,-
COc1cccc(Cn2c(=O)n(-c3ccccc3C)c(=O)c3c2c2cc(C)ccc2n3C)c1,0,0,?,0,-,0
